Data from PubChem BioAssay (NCATS).
Records with an inconclusive call do not appear. Calls of active or inactive are those of the source. The call rests on the fitted dose curve; in most records, active means well fitted curve in the direction sought with a large enough effect; inconclusive means small, poorly fitted or top-dose-only effect, or another doubt; inactive means no such curve, though single readings can be large; an effect the other way counts as inactive or inconclusive.

Columns and labels:
MCC-26 = experiment: qHTS assay to identify novel small-molecules to repurpose for Merkel cell carcinoma treatment (AID 1296009); details: MCC and control cell lines, CellTiter-Glo viability, 72 h; series mostly up to 46 µM; further: nearly all actives have a fitted effect of over 60% in size
Outline: (§1)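 After compound transfer in DMSO, plates were kept 72 hr at 37 degree celsius. Luminescent ATP signal from CellTiter-Glo served as viability measure, normalized against DMSO and no-cell controls.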

MKL-2 = experiment: as above; details: MCC and control cell lines, CellTiter-Glo viability, 72 h; series mostly up to 46 µM
Outline: as §1

UISO = experiment: as above; details: MCC and control cell lines, CellTiter-Glo viability, 72 h; series mostly up to 46 µM
Outline: as §1

MKL-1 = experiment: as above; details: MCC and control cell lines, CellTiter-Glo viability, 72 h; series mostly up to 46 µM
Outline: as §1

WaGa = experiment: as above; details: MCC and control cell lines, CellTiter-Glo viability, 72 h; series mostly up to 46 µM
Outline: as §1

C33A = experiment: Primary qHTS to identify gynecologic anti-cancer compounds using libraries of approved drugs and bioactive compounds (AID 1345084); details: Gynecologic cancer cell panel viability, ATPlite luminescence, 48 h; series mostly up to 57.5 µM; further: nearly all actives have a fitted effect of over 55% in size
Outline: (§2)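 ATP-based viability (ATPlite), 1,000 cells/well, 16 h pre-incubation, 48 h compound at 37 C, 5% CO2, 15 min RT before read.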

CAOV3 = experiment: as above; details: Gynecologic cancer cell panel viability, ATPlite luminescence, 48 h; series mostly up to 57.5 µM
Outline: as §2

CASKI = experiment: as above; details: Gynecologic cancer cell panel viability, ATPlite luminescence, 48 h; series mostly up to 57.5 µM
Outline: as §2

Es-2 = experiment: as above; details: Gynecologic cancer cell panel viability, ATPlite luminescence, 48 h; series mostly up to 57.5 µM
Outline: as §2

NIH3T3 = experiment: qHTS assay to identify novel small-molecules to repurpose for Merkel cell carcinoma treatment (AID 1296009); details: MCC and control cell lines, CellTiter-Glo viability, 72 h; series mostly up to 44.8 µM; further: nearly all actives have a fitted effect of over 60% in size
Outline: as §1

Measured: Potency
Potency means the concentration at half of the fitted maximal effect.

CN(C)CCOc1ccc(-c2nc(-c3ccc4c(c3)CCC4=NO)c(-c3ccncc3)[nH]2)cc1
active: MKL-2 14.8 µM
inactive: MCC-26 | UISO

c1cc(OCCN2CCCCC2)cc(-c2n[nH]c3ccc(-c4ncn[nH]4)cc23)c1
active: WaGa 18.7 µM
not listed: MKL-2 | UISO | NIH3T3
inactive: all other assays above

CN1C(=O)C[C@H](C(=O)N[C@@H](Cc2cnc[nH]2)C(=O)N2CCC[C@@H]2C(N)=O)NC1=O
active: MKL-2 6.62 µM | WaGa 20.9 µM
inactive: MCC-26 | NIH3T3

C[C@@H]1[C@H](C)CC[C@]2(C(=O)O)CC[C@]3(C)C(=CC[C@@H]4[C@@]5(C)CC[C@H](O)C(C)(C)[C@H]5CC[C@]43C)[C@@H]12
inactive: MCC-26 | MKL-2 | NIH3T3

COc1ccc(Cn2ccc3ccc(C(=O)NO)cc32)cc1
inactive: MCC-26 | MKL-2 | C33A | CASKI | Es-2

N#CC(c1ccc(Cl)cc1)c1c(Cl)cc(-n2ncc(=O)[nH]c2=O)cc1Cl (configuration not stated)
active: WaGa 13.2 µM
inactive: MCC-26 | UISO

CNC1CCC(N(Cc2cccc(-c3ccncc3)c2)C(=O)c2sc3ccccc3c2Cl)CC1 (configuration not stated)
active: MKL-2 16.6 µM | CASKI 22.4 µM
inactive: MCC-26

O=C(Nc1cccc2c(=O)cc(-c3nn[nH]n3)oc12)c1ccc(OCCCCc2ccccc2)cc1
inactive: MCC-26 | MKL-1 | WaGa | C33A | CASKI

O=C(C=Cc1ccc(O)cc1)c1ccc(O)cc1O
inactive: MCC-26 | MKL-1 | WaGa

CC1(C)C(N(O)C(=O)Nc2ccc(Cl)cc2)N(c2ccc(Cl)cc2)C(=O)N1CC(=O)NN=CC=Cc1ccc([N+](=O)[O-])o1 (configuration not stated)
inactive: MCC-26 | UISO
active: MKL-2 23.5 µM

C[C@@H]1CCO[C@H]2Cn3cc(C(=O)NCc4ccc(F)cc4F)c(=O)c(O)c3C(=O)N12
inactive: MCC-26 | UISO

COc1cc2nccc(Oc3ccc(NC(=O)Nc4ccc(F)cc4F)c(F)c3)c2cc1OC
inactive: MCC-26 | MKL-2 | UISO | WaGa

O=C(NC[C@H](O)CO)c1ccncc1Nc1ccc(I)cc1F
active: MKL-2 6.62 µM
inactive: MCC-26 | UISO | WaGa

CCCCC[C@H](O)C=C[C@H]1[C@H](O)CC(=O)[C@H]1CC=CCCCC(=O)O
inactive: MCC-26 | C33A | CASKI | Es-2
active: MKL-2 16.6 µM

Oc1cc(O)cc(C=Cc2ccc(O)c(O)c2)c1
inactive: MCC-26
active: WaGa 18.7 µM

CNC(=O)c1cc(Oc2ccc(NC(=O)Nc3ccc(Cl)c(C(F)(F)F)c3)c(F)c2)ccn1
active: MKL-2 16.6 µM | UISO 5.9 µM | WaGa 18.7 µM
inactive: MCC-26 | CAOV3 | CASKI | Es-2

O=C(Nc1ccc(OC(F)(F)F)cc1)c1sccc1NCc1ccnc2ccccc12
inactive: MCC-26 | C33A | CASKI | Es-2

CCC(C)SSc1ncc[nH]1 (configuration not stated)
active: MKL-2 16.6 µM | WaGa 23.5 µM
inactive: MCC-26

C[C@@]1(C(=O)Nc2ccc(F)nc2)CCCN1c1nc(Nc2cc(C3CC3)[nH]n2)c2cccn2n1
active: MCC-26 16.6 µM | NIH3T3 4.61 µM | UISO 0.0833 µM | WaGa 3.32 µM | CASKI 14.1 µM
inactive: C33A | Es-2

CN(C)CCOc1cc(-c2cn[nH]c2)ccc1NC(=O)C1COc2ccccc2O1 (configuration not stated)
inactive: MCC-26 | C33A | CASKI | Es-2

CN(C)CCN(Cc1ccc(Cl)cc1)c1ccccn1
not listed: MCC-26 | WaGa | NIH3T3
inactive: all other assays above

Cc1ccc(C2=Nc3ccc(Cl)cc3OC2)cc1
active: MKL-1 14.8 µM

CCN1C[C@H](C)n2c(c(O)c3c(=O)n(Cc4ccc(F)c(Cl)c4)nc(C(=O)NC)c32)C1=O
not listed: MCC-26 | NIH3T3
inactive: all other assays above

CN[C@@H]1CN(c2ccc3c(=O)c(C(=O)O)cn(-c4nccs4)c3n2)C[C@@H]1OC
active: MKL-1 1.82 µM | MKL-2 3.23 µM | WaGa 1.15 µM

CSc1cccc(Nc2ncc3cc(-c4c(Cl)cccc4Cl)c(=O)n(C)c3n2)c1
inactive: MKL-1 | MKL-2 | WaGa

O=C(O)c1ccc(O)c2ncc(N3CCOCC3)cc12
active: MKL-1 16.6 µM | MKL-2 14.8 µM | WaGa 23.5 µM

CC1=C(C(=O)Nc2cc3cn[nH]c3cc2F)C(c2ccc(C(F)(F)F)cc2)CC(=O)N1 (configuration not stated)
inactive: MKL-1 | MKL-2 | UISO | C33A | CASKI | Es-2

CCC(c1ccc(O)cc1)C(CC)c1ccc(O)cc1 (configuration not stated)
inactive: MKL-1 | MKL-2 | NIH3T3 | UISO

N#CC1(c2cccc(C(=O)Nc3cc(Oc4ccc5nc(NC(=O)C6CC6)sc5n4)ccc3F)c2Cl)CC1
inactive: MKL-1 | MKL-2 | C33A

CCC(=C(CC)c1ccc(O)cc1)c1ccc(O)cc1
inactive: MKL-1

Nc1ncnc2c1c(-c1cccc(OCc3ccccc3)c1)cn2C1CC(CN2CCC2)C1 (configuration not stated)
active: CASKI 28.2 µM
inactive: MKL-1 | MKL-2 | WaGa

CON(C)C(=O)N1N=C(c2cc(F)ccc2F)S[C@]1(CCCN)c1ccccc1
inactive: MKL-1 | MKL-2 | UISO | WaGa

O=C1C(CCC(O)c2ccc(F)cc2)C(c2ccc(O)cc2)N1c1ccc(F)cc1 (configuration not stated)
inactive: MKL-1 | MKL-2 | UISO | WaGa

CC[C@]1(O)C[C@H]2CN(CCC3=c4ccccc4=N[C]3[C@@](C(=O)OC)(c3cc4c(cc3OC)N(C)[C@H]3[C@@](O)(C(N)=O)[C@H](O)[C@]5(CC)C=CCN6CC[C@]43[C@@H]65)C2)C1
active: MKL-1 0.0037 µM | MKL-2 0.0469 µM

CC=C(C(=CC)c1ccc(O)cc1)c1ccc(O)cc1
inactive: MKL-1 | MKL-2 | UISO | WaGa

CCCCCOC(=O)Nc1nc(=O)n([C@@H]2O[C@H](C)[C@@H](O)C2O)cc1F (some centres not stated)
inactive: MKL-1 | MKL-2 | UISO | WaGa

Cc1ccccc1C(C(=O)NC1CCCCC1)N(C(=O)CNc1ccc(C#N)cc1)c1cccc(F)c1 (configuration not stated)
not listed: MCC-26 | CAOV3 | NIH3T3
inactive: all other assays above

CCC=CC[C@H]1C(=O)CC[C@@H]1CC(=O)OC
inactive: MKL-1 | MKL-2 | UISO | WaGa

COc1cc(Nc2nc3ccccc3nc2NS(=O)(=O)c2ccc(NC(=O)c3ccc(C)c(OC)c3)cc2)cc(OC)c1
not listed: MCC-26
inactive: all other assays above

Cc1cccc(-c2[nH]c(C(C)(C)C)nc2-c2ccc3c(c2)OCO3)n1
active: MKL-1 3.72 µM | MKL-2 0.743 µM | UISO 1.32 µM | WaGa 2.64 µM

Cn1cnc(-c2cc3nccc(Oc4ccc(NC(=S)NC(=O)Cc5ccccc5)cc4F)c3s2)c1
active: UISO 18.7 µM
not listed: MCC-26 | CAOV3 | NIH3T3
inactive: all other assays above

CCCCN(CCCC)CC(O)c1cc(Cl)cc2c1-c1ccc(Cl)cc1C2=Cc1ccc(Cl)cc1 (configuration not stated)
inactive: MKL-1 | MKL-2 | NIH3T3 | UISO | WaGa

Cc1nc(NC(=O)N2CCC[C@@H]2C(N)=O)sc1-c1csc(C(C)(C)C)n1
inactive: MKL-1 | MKL-2

CNC(=O)[C@H](CC1=CN=C2C=CCC=C12)NC(=O)[C@@H](CC(=O)NO)CC(C)C
active: MKL-1 0.296 µM | MKL-2 0.264 µM | WaGa 0.296 µM

Cc1ccc(NC(=O)c2cccc(N(C)C)c2)cc1NC(=O)c1ccc(O)cc1
active: MKL-1 8.33 µM | MKL-2 2.96 µM | WaGa 8.33 µM

COC(=O)[C@H](c1ccccc1Cl)N1CCc2sccc2C1
inactive: MKL-1 | MKL-2 | UISO | WaGa

Nc1ccc(-c2ccc3ncc4ccc(=O)n(-c5cccc(C(F)(F)F)c5)c4c3c2)cn1
active: MKL-1 0.148 µM | MKL-2 0.132 µM | UISO 0.0332 µM | WaGa 0.372 µM | CAOV3 0.631 µM | CASKI 1 µM | Es-2 0.316 µM

O=C(O)c1nc(=O)[nH]c(=O)[nH]1
inactive: MKL-1 | MKL-2 | UISO | WaGa

Nc1ccn([C@@H]2O[C@H](CO)[C@@H](O)[C@H]2O)c(=O)n1
inactive: MKL-2
active: MKL-1 9.35 µM | WaGa 0.132 µM

Cc1ccc(C(=O)N(CCCN)[C@@H](c2oc3cc(Cl)ccc3c(=O)c2Cc2ccccc2)C(C)C)cc1
inactive: MKL-1 | WaGa
active: MKL-2 8.33 µM

Cc1ccccc1-n1c(Cn2nc(-c3cccc(O)c3)c3c(N)ncnc32)nc2cccc(C)c2c1=O
active: MKL-1 1.05 µM | MKL-2 10.5 µM | UISO 10.5 µM | WaGa 0.118 µM
inactive: NIH3T3 | C33A | CASKI | Es-2

COc1cccc(OC)c1-c1cc(C(=O)NC2(C(=O)O)C3CC4CC(C3)CC2C4)nn1-c1ccnc2cc(Cl)ccc12 (configuration not stated)
inactive: MKL-1 | MKL-2 | NIH3T3 | UISO | WaGa

CC(C)(C)c1[nH]cnc1C=c1[nH]c(=O)c(=Cc2ccccc2)[nH]c1=O
active: MKL-2 0.0605 µM | UISO 0.0121 µM
inactive: MKL-1

COc1c(C)c2c(c(O)c1CC=C(C)CCC(=O)O)C(=O)OC2
active: MKL-1 4.69 µM | MKL-2 2.09 µM | UISO 9.35 µM | WaGa 3.32 µM

COc1ccc(C=CC(=O)Nc2ccccc2C(=O)O)cc1OC
inactive: MKL-1 | MKL-2 | UISO | WaGa

COc1cc(Cl)cn2c(-c3cccc(NC4CNC4)n3)cnc12
inactive: MKL-1 | MKL-2 | UISO | WaGa

COc1nccc(-c2c(-c3ccc(F)cc3)ncn2C2CCNCC2)n1
not listed: MCC-26 | NIH3T3
inactive: all other assays above

C[C@@H]1CC=CC=CC=CC=C[C@@H](O[C@@H]2O[C@H](C)[C@@H](O)[C@H](N)[C@H]2O)C[C@@H]2O[C@](O)(C[C@@H](O)C[C@@H]3O[C@@H]3C=CC(=O)O1)C[C@H](O)[C@@H]2C(=O)O
inactive: MKL-1 | MKL-2 | UISO | WaGa
